{
  "source": "PubChem BioAssay (NCATS)",
  "note": "Records with an inconclusive call do not appear. Where a call stands in place of a potency, no number is given. A number with no mark means an inactive call. Calls of active or inactive are those of the source. The call rests on the fitted dose curve; in most records, active means well fitted curve in the direction sought with a large enough effect; inconclusive means small, poorly fitted or top-dose-only effect, or another doubt; inactive means no such curve, though single readings can be large; an effect the other way counts as inactive or inconclusive. Further: nearly all actives have a fitted effect of over 70% in size. Potency means the concentration at half of the fitted maximal effect.",
  "data": [
    {"assay": "Primary qHTS for inhibitors of nuclear receptor binding SET domain protein 2 (NSD2) in an isogenic RCH-ACV NSD2 p.E1099K mutant (9B) (AID 1645876)", "conditions": "RCH-ACV NSD2 E1099K (9B) viability, CellTiter-Glo, 72 h; series mostly up to 44.9 µM", "values": [
      {"smiles": "CCN1CCc2nc(N)oc2CC1", "Potency": "inactive"},
      {"smiles": "CC(=O)Nc1nnc(S(N)(=O)=O)s1", "Potency": "inactive"},
      {"smiles": "CCn1cc(C(=O)O)c(=O)c2cc3c(cc21)OCO3", "Potency": "inactive"},
      {"smiles": "NC(Cc1ccc(Cl)cc1)C(=O)O", "note": "(stereo not drawn)", "outcome": "inactive [at 0.588 µM]"},
      {"smiles": "N[C@@H](COP(=O)(O)O)C(=O)O", "Potency": "inactive"},
      {"smiles": "Cc1ccc(=O)n(-c2ccccc2)c1", "Potency": "inactive"},
      {"smiles": "C=CCc1ccccc1OCC(O)CNC(C)C", "note": "(stereo not drawn)", "Potency": "inactive"},
      {"smiles": "c1cnc(N2CCN(Cc3ccc4c(c3)OCO4)CC2)nc1", "Potency": "inactive"},
      {"smiles": "CN(C)CCOC(=O)COc1ccc(Cl)cc1", "Potency": "inactive"},
      {"smiles": "CCCCCCCC/C=C\\CCCCCCCC(=O)NCc1ccc(O)c(OC)c1", "Potency": "2.66 µM (active)"},
      {"smiles": "Cc1cc(C)c(/C=C2\\C(=O)Nc3ccccc32)[nH]1", "Potency": "inactive"},
      {"smiles": "CCCCNc1ccc(C(=O)OCCN(C)C)cc1", "Potency": "inactive"},
      {"smiles": "CN(C)CCN(Cc1cccs1)c1ccccn1", "Potency": "inactive"},
      {"smiles": "CCn1nc(C(=O)O)c(=O)c2cc3c(cc21)OCO3", "Potency": "inactive"},
      {"smiles": "Cc1ccc(/C(=C\\CN2CCCC2)c2ccccn2)cc1", "Potency": "inactive"},
      {"smiles": "Cc1nnc(SCC2=C(C(=O)O)N3C(=O)[C@@H](NC(=O)Cn4cnnn4)[C@H]3SC2)s1", "Potency": "inactive"},
      {"smiles": "CCCNC(C)C(=O)Nc1ccccc1C", "note": "(stereo not drawn)", "Potency": "inactive"},
      {"smiles": "Cc1nc2ccccn2c(=O)c1CCN1CCC(C(=O)c2ccc(F)cc2)CC1", "Potency": "inactive"},
      {"smiles": "CO[C@@]1(NC(=O)CSCC#N)C(=O)N2C(C(=O)O)=C(CSc3nnnn3C)CS[C@@H]21", "Potency": "inactive"},
      {"smiles": "Nc1ncn([C@@H]2O[C@H](CO)[C@@H](O)[C@H]2O)c(=O)n1", "Potency": "10.5 µM (active)"},
      {"smiles": "CCO/C([O-])=N/c1c[n+](N2CCOCC2)no1", "Potency": "inactive"},
      {"smiles": "CN(C)C(=O)Oc1cccc([N+](C)(C)C)c1", "Potency": "inactive"},
      {"smiles": "CN1C(=O)CC[C@H]1c1cccnc1", "Potency": "inactive"},
      {"smiles": "Nc1c2c(nc3ccccc13)CCCC2O", "note": "(stereo not drawn)", "Potency": "inactive"},
      {"smiles": "CN=C(NC#N)NCCSCc1nc[nH]c1C", "Potency": "inactive"},
      {"smiles": "CCN(CC)CCOCCOC(=O)C1(c2ccccc2)CCCC1", "Potency": "inactive"},
      {"smiles": "CC(C)[N+](C)(CCOC(=O)C1c2ccccc2Oc2ccccc21)C(C)C", "Potency": "inactive"},
      {"smiles": "CCCN(CCC)C(=O)C(CCC(=O)O)NC(=O)c1ccccc1", "note": "(stereo not drawn)", "Potency": "inactive"},
      {"smiles": "COc1ccc([C@@H]2Sc3ccccc3N(CCN(C)C)C(=O)[C@@H]2OC(C)=O)cc1", "Potency": "inactive"},
      {"smiles": "O=C(O)CN(CCN(CC(=O)O)CC(=O)O)CCN(CC(=O)O)CC(=O)O", "Potency": "inactive"},
      {"smiles": "CC(=O)[C@@]1(O)CC[C@H]2[C@@H]3CCC4=CC(=O)CC[C@]4(C)[C@H]3CC[C@@]21C", "Potency": "inactive"},
      {"smiles": "CC(N=C(NC#N)Nc1ccncc1)C(C)(C)C", "note": "(stereo not drawn)", "Potency": "inactive"},
      {"smiles": "CC(C)NCC(O)c1cc(O)cc(O)c1", "note": "(stereo not drawn)", "Potency": "inactive"},
      {"smiles": "CC1=NS(=O)(=O)c2cc(Cl)ccc2N1", "Potency": "inactive"},
      {"smiles": "CN(C)CCCN1c2ccccc2Sc2ccc(C(F)(F)F)cc21", "Potency": "21.1 µM (active)"},
      {"smiles": "CCCCCN(CCCCC)C(=O)C(CCC(=O)O)NC(=O)c1ccc(Cl)c(Cl)c1", "note": "(stereo not drawn)", "Potency": "inactive"},
      {"smiles": "O=C(O)CCCCCCCC(=O)O", "Potency": "inactive"},
      {"smiles": "NC(=O)c1cn(Cc2c(F)cccc2F)nn1", "Potency": "inactive"},
      {"smiles": "CC(C)(C)c1ccc(C(=O)CCCN2CCC(OC(c3ccccc3)c3ccccc3)CC2)cc1", "Potency": "11.9 µM (active)"}
    ]},
    {"assay": "Primary qHTS for inhibitors of nuclear receptor binding SET domain protein 2 (NSD2) in an RCH-ACV wild type WT cells (2C) (AID 1645877)", "conditions": "RCH-ACV NSD2 WT (2C) viability, CellTiter-Glo, 72 h; series mostly up to 44.9 µM", "values": [
      {"smiles": "CCN1CCc2nc(N)oc2CC1", "Potency": "inactive"},
      {"smiles": "CC(=O)Nc1nnc(S(N)(=O)=O)s1", "Potency": "inactive"},
      {"smiles": "CCn1cc(C(=O)O)c(=O)c2cc3c(cc21)OCO3", "Potency": "inactive"},
      {"smiles": "NC(Cc1ccc(Cl)cc1)C(=O)O", "note": "(stereo not drawn)", "activity change, negative = cell killing": "2.13% [at 0.588 µM]"},
      {"smiles": "N[C@@H](COP(=O)(O)O)C(=O)O", "Potency": "inactive"},
      {"smiles": "Cc1ccc(=O)n(-c2ccccc2)c1", "Potency": "inactive"},
      {"smiles": "C=CCc1ccccc1OCC(O)CNC(C)C", "note": "(stereo not drawn)", "Potency": "inactive"},
      {"smiles": "c1cnc(N2CCN(Cc3ccc4c(c3)OCO4)CC2)nc1", "Potency": "inactive"},
      {"smiles": "CN(C)CCOC(=O)COc1ccc(Cl)cc1", "Potency": "inactive"},
      {"smiles": "CCCCCCCC/C=C\\CCCCCCCC(=O)NCc1ccc(O)c(OC)c1", "Potency": "3.35 µM (active)"},
      {"smiles": "Cc1cc(C)c(/C=C2\\C(=O)Nc3ccccc32)[nH]1", "Potency": "inactive"},
      {"smiles": "CCCCNc1ccc(C(=O)OCCN(C)C)cc1", "Potency": "inactive"},
      {"smiles": "CN(C)CCN(Cc1cccs1)c1ccccn1", "Potency": "inactive"},
      {"smiles": "CCn1nc(C(=O)O)c(=O)c2cc3c(cc21)OCO3", "Potency": "inactive"},
      {"smiles": "CCCNC(C)C(=O)Nc1ccccc1C", "note": "(stereo not drawn)", "Potency": "inactive"},
      {"smiles": "CO[C@@]1(NC(=O)CSCC#N)C(=O)N2C(C(=O)O)=C(CSc3nnnn3C)CS[C@@H]21", "Potency": "inactive"},
      {"smiles": "Nc1ncn([C@@H]2O[C@H](CO)[C@@H](O)[C@H]2O)c(=O)n1", "Potency": "9.34 µM (active)"},
      {"smiles": "CCO/C([O-])=N/c1c[n+](N2CCOCC2)no1", "Potency": "inactive"},
      {"smiles": "CN(C)C(=O)Oc1cccc([N+](C)(C)C)c1", "Potency": "inactive"},
      {"smiles": "CN1C(=O)CC[C@H]1c1cccnc1", "Potency": "inactive"},
      {"smiles": "Nc1c2c(nc3ccccc13)CCCC2O", "note": "(stereo not drawn)", "Potency": "inactive"},
      {"smiles": "CN=C(NC#N)NCCSCc1nc[nH]c1C", "Potency": "inactive"},
      {"smiles": "CC(C)[N+](C)(CCOC(=O)C1c2ccccc2Oc2ccccc21)C(C)C", "Potency": "inactive"},
      {"smiles": "CCCN(CCC)C(=O)C(CCC(=O)O)NC(=O)c1ccccc1", "note": "(stereo not drawn)", "Potency": "inactive"},
      {"smiles": "COc1ccc([C@@H]2Sc3ccccc3N(CCN(C)C)C(=O)[C@@H]2OC(C)=O)cc1", "Potency": "inactive"},
      {"smiles": "CC(=O)[C@@]1(O)CC[C@H]2[C@@H]3CCC4=CC(=O)CC[C@]4(C)[C@H]3CC[C@@]21C", "Potency": "inactive"},
      {"smiles": "CC(N=C(NC#N)Nc1ccncc1)C(C)(C)C", "note": "(stereo not drawn)", "Potency": "inactive"},
      {"smiles": "CC(C)NCC(O)c1cc(O)cc(O)c1", "note": "(stereo not drawn)", "Potency": "inactive"},
      {"smiles": "CC1=NS(=O)(=O)c2cc(Cl)ccc2N1", "Potency": "inactive"},
      {"smiles": "CN(C)CCCN1c2ccccc2Sc2ccc(C(F)(F)F)cc21", "Potency": "18.8 µM (active)"},
      {"smiles": "CCCCCN(CCCCC)C(=O)C(CCC(=O)O)NC(=O)c1ccc(Cl)c(Cl)c1", "note": "(stereo not drawn)", "Potency": "inactive"},
      {"smiles": "O=C(O)CCCCCCCC(=O)O", "Potency": "inactive"},
      {"smiles": "NC(=O)c1cn(Cc2c(F)cccc2F)nn1", "Potency": "inactive"},
      {"smiles": "CC(C)(C)c1ccc(C(=O)CCCN2CCC(OC(c3ccccc3)c3ccccc3)CC2)cc1", "Potency": "9.44 µM (active)"}
    ]}
  ]
}
